This is part of a sample that, as a whole, favours compounds with a hit. Of some 83,000 tested, about 20% had one in any assay.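 Single-concentration screen, 48 h exposure, 96-well plates. Endpoint: percent growth. Below 10 = active.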 Calls of active or inactive are those of the source.
system: SN12C renal; assay: NCI-60 one-dose screen, 48 h (100 = growth as untreated, 0 = no growth, -100 = all killed); settings: 10 µM unless noted

SMILES	growth
CC(C)(N)Cc1ccccc1	108% (inactive)
CC1=C(CCCOC(=O)CN)C2=C(C)C3(CC3)[C@@](C)(O)C(=O)C2=C1	81.3% (inactive)
COC(=O)[C@@H](C)C[C@H](Cc1ccccc1)NC(=O)c1csc(CC[C@H](C(C)C)N(C)C(=O)[C@@H](NC(=O)[C@H]2CCCCN2C)C(C)C)n1	36.5% (inactive)
COC(=O)[C@H](C[C@H](Cc1ccccc1)NC(=O)c1csc([C@@H](C[C@H](C(C)C)N(C)C(=O)[C@@H](NC(=O)[C@H]2CCCCN2C)C(C)C)OC(C)=O)n1)NC(=O)OCc1ccccc1	9.35% [8.5 µM] (active)
[Au+].[N-]=C=O.c1ccc(CN2[CH-]N(Cc3ccccc3)C(c3ccccc3)=C2c2ccccc2)cc1	74% (inactive)
CNCc1cccnc1	111% (inactive)
CC(=O)O[C@H](C[C@H](C(C)C)N(C)C(=O)[C@@H](NC(=O)[C@H]1CCCCN1C)C(C)(C)C)c1nc(C(=O)N[C@@H](Cc2ccccc2)C[C@H](C)C(=O)O)cs1	17.9% (inactive)
C[C@@H]1O[C@@H](O[C@H]2C[C@@H](O)[C@]3(CO)C4C(CC[C@]3(O)C2)[C@@]2(O)CC[C@H](C3=CC(=O)OC3)[C@@]2(C)C[C@H]4O)[C@H](O)[C@H](O)[C@H]1O (stereo not given in full)	-22.5% (active)
Nc1ccc(Cl)cc1	95.3% (inactive)
Fc1cccc(NCOOC2(OOCNc3cccc(F)c3)CCCCC2)c1	103% (inactive)
COC(=O)[C@@H](NC(=O)c1cn(CCC2CCCCC2)c2ccccc12)C(C)(C)C	65.7% (inactive)
CCOc1ccccc1C(=O)OCC(Cl)(Cl)Cl	102% (inactive)
CCOP(=O)(Cc1ccc(C#N)cc1)OCC	97% (inactive)
N#CCCNc1ccccc1	111% (inactive)
C[C@]12CC[C@H]3[C@@H](CC[C@]4(O)C[C@@H](O[C@@H]5O[C@H](CO)[C@@H](O[C@@H]6OC[C@@H](O)[C@H](O)[C@H]6O)[C@H](O)[C@H]5O)CC[C@]34C=O)[C@@]1(O)CC[C@@H]2C1=CC(=O)OC1	-32.1% (active)
O=P(N1CC1)(N1CC1)N1CCc2ccccc21	92.4% (inactive)
COc1cc([C@@H]2c3cc4c(cc3[C@H](OC(C)=O)[C@H]3COC(=O)[C@H]23)OCO4)cc(OC)c1OC	31.9% (inactive)
COC(=O)[C@@H](C)C[C@H](Cc1ccc(F)cc1)NC(=O)c1csc([C@@H](C[C@H](C(C)C)N(C)C(=O)[C@@H](NC(=O)[C@H]2CCCCN2C)C(C)C)OC(C)=O)n1	26.6% (inactive)
N#C[Se]CCN1C(=O)c2ccccc2C1=O	64.4% (inactive)
O=[N+]([O-])c1c(Br)sc(Br)c1[N+](=O)[O-]	30% (inactive)
CN1C(=O)C(=Cc2cn(CCCCCCn3c4ccccc4c(=O)c4ccccc43)c3ccccc23)C(=O)N(C)C1=O	104% (inactive)
CCCCCCCC[n+]1ccc2ccccc2c1	48.3% (inactive)
COC(=O)C12CC(NC(=O)c3csc([C@@H](C[C@H](C(C)C)N(C)C(=O)[C@@H](NC(=O)[C@H]4CCCCN4C)C4CC4)OC(C)=O)n3)(C1)C2	37.9% (inactive)
Cn1cc(-c2csc(-c3cn(CCCCN4CCCCC4)c4ccccc34)n2)c2cccnc21	81.8% (inactive)
CC1(C)N=C(N)N=C(N)N1c1ccc(CCC(=O)Nc2ccc(S(=O)(=O)F)cc2)c(Cl)c1	28.9% (inactive)

Source: PubChem BioAssay (NCI)
